Data as given in PubChem BioAssay AID1347074 (Center for Chemical Genomics, University of Michigan, 2019).
In all, about 47,000 compounds went through this assay and about 2,800 (6%) were called active. No stated cut-off is given here; in the data, active means z-score above about 3 (passing the limit was not always enough); inactive means the rest. Shown is part of a subset that was picked to be rich in actives.

biological target: Endoribonuclease Dicer (Homo sapiens) (UniProt Q9UPY3); test: Dicer cleavage of pre-miR-21 blockers – biochemical, cat-ELCCA, chemiluminescence, primary screen (AID 1347074); details: cat-ELCCA pre-miR-21 Dicer processing, at 25 µM, active compounds read high;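 further: plate controls were vehicle for no effect and no enzyme for full effect; higher signal means more uncleaved substrate so more Dicer inhibition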
Sequence (Q9UPY3 whole entry, looked up): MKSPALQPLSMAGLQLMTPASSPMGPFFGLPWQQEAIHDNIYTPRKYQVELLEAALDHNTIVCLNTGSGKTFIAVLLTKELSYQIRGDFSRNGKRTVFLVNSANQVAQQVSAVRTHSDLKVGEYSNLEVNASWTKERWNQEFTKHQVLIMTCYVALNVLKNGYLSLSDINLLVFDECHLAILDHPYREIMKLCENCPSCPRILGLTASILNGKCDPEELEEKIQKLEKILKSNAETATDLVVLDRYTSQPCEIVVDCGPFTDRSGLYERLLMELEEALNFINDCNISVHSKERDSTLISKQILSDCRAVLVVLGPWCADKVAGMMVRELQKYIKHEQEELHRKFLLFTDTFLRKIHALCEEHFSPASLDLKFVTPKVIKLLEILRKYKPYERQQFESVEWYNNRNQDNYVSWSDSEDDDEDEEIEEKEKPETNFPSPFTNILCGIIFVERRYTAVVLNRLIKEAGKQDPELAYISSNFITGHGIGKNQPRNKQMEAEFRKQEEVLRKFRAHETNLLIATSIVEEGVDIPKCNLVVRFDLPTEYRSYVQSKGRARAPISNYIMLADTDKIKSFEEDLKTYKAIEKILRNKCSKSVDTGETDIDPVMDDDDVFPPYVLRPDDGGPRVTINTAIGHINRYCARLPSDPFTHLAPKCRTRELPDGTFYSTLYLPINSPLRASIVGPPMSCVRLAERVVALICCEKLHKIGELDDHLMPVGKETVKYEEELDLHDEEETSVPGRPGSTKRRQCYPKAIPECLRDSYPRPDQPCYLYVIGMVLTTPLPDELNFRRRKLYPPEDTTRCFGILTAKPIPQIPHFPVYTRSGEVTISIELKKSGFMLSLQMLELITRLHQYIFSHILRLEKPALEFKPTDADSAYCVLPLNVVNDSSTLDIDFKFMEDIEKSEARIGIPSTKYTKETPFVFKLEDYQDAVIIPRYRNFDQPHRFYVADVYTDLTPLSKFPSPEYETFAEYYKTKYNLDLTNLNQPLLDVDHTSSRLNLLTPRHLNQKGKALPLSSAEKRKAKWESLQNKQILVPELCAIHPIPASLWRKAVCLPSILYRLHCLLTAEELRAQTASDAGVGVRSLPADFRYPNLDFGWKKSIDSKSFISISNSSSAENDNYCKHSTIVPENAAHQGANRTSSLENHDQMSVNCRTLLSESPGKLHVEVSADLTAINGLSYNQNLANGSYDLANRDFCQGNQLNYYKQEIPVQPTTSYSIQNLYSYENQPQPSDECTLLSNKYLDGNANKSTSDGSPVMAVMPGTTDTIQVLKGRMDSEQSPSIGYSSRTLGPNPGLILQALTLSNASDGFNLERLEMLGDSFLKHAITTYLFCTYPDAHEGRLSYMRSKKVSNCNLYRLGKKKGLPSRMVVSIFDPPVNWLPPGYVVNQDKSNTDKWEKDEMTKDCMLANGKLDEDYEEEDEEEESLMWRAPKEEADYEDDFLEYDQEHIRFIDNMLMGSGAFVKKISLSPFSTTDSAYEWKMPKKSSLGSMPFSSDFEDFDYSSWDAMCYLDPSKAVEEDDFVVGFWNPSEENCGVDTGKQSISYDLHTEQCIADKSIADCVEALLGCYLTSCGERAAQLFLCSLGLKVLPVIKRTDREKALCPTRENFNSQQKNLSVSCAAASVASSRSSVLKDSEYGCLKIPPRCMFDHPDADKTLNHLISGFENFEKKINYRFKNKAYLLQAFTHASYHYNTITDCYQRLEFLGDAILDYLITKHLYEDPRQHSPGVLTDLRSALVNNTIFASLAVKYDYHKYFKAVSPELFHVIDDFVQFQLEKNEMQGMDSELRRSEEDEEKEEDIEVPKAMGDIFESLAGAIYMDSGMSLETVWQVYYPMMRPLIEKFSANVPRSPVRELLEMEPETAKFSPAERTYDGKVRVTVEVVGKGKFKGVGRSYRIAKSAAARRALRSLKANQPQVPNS

Compound	z-score
COc1ncnc2sc(C(=O)O)c(C)c12	0.21 (inactive)
CCN1/C(=C\C=C\c2scc[n+]2CC)Sc2c1ccc1ccccc21	-2.64 (inactive)
CC(C)c1nnc(NC(=O)Cn2c(=O)sc3ccccc32)s1	0.59 (inactive)
COCCCNC(=S)N/N=C/c1ccccc1Cl	-0.35 (inactive)
Cc1oc2ccc(NS(=O)(=O)c3ccc4c5c(cccc35)C(=O)N4)cc2c1C(=O)OC(C)C	2.44 (inactive)
CCN1C(=O)C2(/C(=C(/O)c3ccccc3)C(=O)C(=O)N2CCCOC)c2ccccc21 (stereo not drawn)	3.53 (active)
CCCOc1ccc(N2C(=O)CC(N3CCC(C)CC3)C2=O)cc1 (stereo not drawn)	1.2 (inactive)
O=C(OCCN1CCCCC1)C1COc2ccccc2O1 (stereo not drawn)	3.41 (active)
S=c1[nH]nc(CSCc2nc(-c3ccccc3)cs2)n1-c1ccc(Cl)cc1	-0.05 (inactive)
CCc1ccc(S(=O)(=O)Nc2cc(Cl)c3oc(=O)sc3c2)cc1	14.8 (active)
N#Cc1sc(SCc2ccccc2)c2c1CC(c1ccccc1)CC2=O (stereo not drawn)	0.58 (inactive)
Cc1cc(Br)c(NC(=O)c2ccc(Cl)cc2)c(Br)c1	4.71 (active)
COC(OC)c1nc(SCc2ccc(Cl)cc2)ncc1C(=O)O	-1.32 (inactive)
CCOC(=O)c1sc2ccccc2c1N	0.22 (inactive)
c1coc(CNc2ncnc3ccccc23)c1	-1.16 (inactive)
COc1ccc(-c2noc(-c3ccc(Cl)cc3)n2)cc1OC1CCCC1	-0.55 (inactive)
CC(=O)NC(Cc1c[nH]c2ccccc12)C(=O)O (stereo not drawn)	2.44 (inactive)
COC(=O)c1ccc(S(=O)(=O)NCc2ccccc2)n1C	1.21 (inactive)
COC(=O)c1cc(OC)c(OC)cc1N1C(=O)c2ccccc2C1=O	0.34 (inactive)
Cc1cccc(C2C3=C(CCCC3=O)N=C3c4ccccc4C(=O)C32)c1 (stereo not drawn)	2.43 (inactive)
CCOC(=O)c1sc(SC)c2c1-c1ccccc1N(C)S2(=O)=O	-1.61 (inactive)

Compound	z-score
CCOC(=O)/C(C#N)=C/Nc1ccc(OC)c(C(=O)OC)c1OC	-2.66 (inactive)
CSc1sc(C(=O)NN)cc1C#N	1.26 (inactive)
Cc1cccc(Cl)c1N=C(N)N=C(N)N	1.97 (inactive)
CCOC(=O)/C(=N\Nc1ccccc1)c1csc(N)n1	0.02 (inactive)
O=C(NCc1ccccn1)C(=O)Nc1cccc(Br)c1	1.05 (inactive)
CCOc1ccc(-c2nc(-c3ccc(C)nc3OC)no2)cc1	0.23 (inactive)
CN(C)c1ccc(NC(=O)CSc2nc(-c3ccco3)cc(C(F)(F)F)n2)cc1	-1.78 (inactive)
C/C(=N\OC(=O)Nc1ccc(Cl)cc1)c1cc(-c2ccccc2)no1	-0.26 (inactive)
O=c1oc2cc(S(=O)(=O)N3CCCCC3)ccc2c2ccc(S(=O)(=O)N3CCCCC3)cc12	1.67 (inactive)
COc1ccc(S(=O)(=O)N2CCCCC2)cc1Br	4.32 (active)
Cn1nc(Oc2nc(N3CCCCC3)nc(N3CCCCC3)n2)ccc1=O	1.65 (inactive)
COc1ccc(-c2cn3ccc(C)cc3n2)cc1F	3.54 (active)
CCc1ccccc1N1CC23C=CC(O2)C(C(=O)OC(C)C)C3C1=O (stereo not drawn)	-0.64 (inactive)
CCOC(=O)c1c(N)sc2c1CC(C)(C)OC2	-0.32 (inactive)
Cc1sc2nc3n(c(=O)c2c1C)N=C(c1cccs1)CS3	1.1 (inactive)
CCCCSc1nnc2c(n1)OC=Nc1ccc(Br)cc1-2	1.93 (inactive)
CCOC(=O)CSC(=NC)NNC(=O)c1c(C)nc2cc(C)ccn12	-0.21 (inactive)
CC12CCC(C(=O)O)(CC1=O)C2(C)C (stereo not drawn)	2.29 (inactive)
C=CCn1c(Oc2ccccc2Cl)nc2c1c(=O)n(C)c(=O)n2C	0.6 (inactive)
CCCN1C(=O)C(O)(CC(=O)c2ccc(C(C)(C)C)cc2)c2ccccc21 (stereo not drawn)	-0.52 (inactive)
CCCc1cc(=O)oc2c1c(C)nn2-c1cccc(Cl)c1	-1.83 (inactive)

Compound	z-score
COc1cccc(C2Oc3ccccc3C3CC(c4ccccc4O)=NN32)c1OC (stereo not drawn)	6.13 (inactive)
COc1ccc(CCNC(N)=O)cc1OC	5.13 (active)
CCCC1=NN(c2ccc(S(N)(=O)=O)cc2)C(=O)C1	-4.3 (inactive)
C=CCc1ccc(OCc2ccc(C(=O)OC)cc2)c(OC)c1	0.92 (inactive)
CNC(=O)CSc1nc2ccccc2[nH]1	1.43 (inactive)
Cc1ccc(C)c(-c2nc(C)sc2CC(=O)O)c1	0.81 (inactive)
C=CCNC(=O)CSc1nc2c(c(C(F)(F)F)n1)CCc1ccccc1-2	1.7 (inactive)
O=c1c2cc(-c3ccccc3)sc2n(Cc2ccccc2Cl)c(=O)n1-c1ccccc1	0.38 (inactive)
CSc1n[nH]c(N)c1-c1ccccn1	6.44 (active)
COc1ccc(O)c(C2=NN3C(C2)c2cc(Cl)ccc2OC3c2cccnc2)c1 (stereo not drawn)	-1.34 (inactive)
Cc1cccc(NC(c2ccc3c(c2)OCO3)c2ccc3ccc(C)nc3c2O)n1 (stereo not drawn)	1.45 (inactive)
O=C1Nc2ccccc2C12NNC(=S)NN2	8.53 (active)
COc1c(Br)cc([N+](=O)[O-])c(OC)c1C(N)=O	-0.32 (inactive)
O=C1CC(c2ccc(F)cc2)Cc2nc3nc(C(F)(F)F)nn3cc21 (stereo not drawn)	-0.42 (inactive)
CCOC(=O)c1[nH]c2ccc([N+](=O)[O-])cc2c1CCC(=O)O	0.9 (inactive)
CCCCN(CC)c1ncnc2ccc(C)cc12	3.53 (active)
O=C(O)c1cnc(NCc2ccccc2)s1	-1.01 (inactive)
CCS(=O)(=O)n1nc(-c2ccc(OC)cc2)nc1SC	3.58 (active)
C/C(=N\NC(=S)Nc1cccc(F)c1)c1ccco1	5.72 (active)
Cc1nc(-c2ccc(S(=O)(=O)N3CCCN(c4ncc(C(F)(F)F)cc4Cl)CC3)s2)cs1	-1.58 (inactive)
CC(C)OC(=O)C1C(=O)CC(C)(O)C(C(=O)OC(C)C)C1c1ccc(O)cc1 (stereo not drawn)	-0.2 (inactive)
